What all share (format): functional
In assay [1] the target is Solute carrier family 2, facilitated glucose transporter member 1 (Homo sapiens) (UniProt P11166). The assay can be described thus: ST_JUDE_LEISH: Cytotoxicity at 2uM final concentration against transgenic Leishmania Mexicana promastigotes LmGLUT1 that are glucose transport deficient and complemented with the human glucose transporter GLUT1. Activity is measured by DNA content using SYBR green in vitro.

The target of assay [2] is Hexose transporter 1 (Plasmodium falciparum) (UniProt O97467). The assay can be described thus: ST_JUDE_LEISH: Cytotoxicity at 2uM final concentration against transgenic Leishmania Mexicana promastigotes LmPfHT that are glucose transport deficient and complemented with the Plasmodium falciparum hexose transporter. Activity is measured by DNA content using SYBR green in vitro.

The target of assay [3] is Glucose transporter (Leishmania mexicana) (UniProt O61059). Put plainly: ST_JUDE_LEISH: Cytotoxicity at 2uM final concentration against transgenic Leishmania Mexicana promastigotes LmGT2 that are glucose transport deficient and complemented with the L. Mexicana glucose transporter 2. Activity is measured by DNA content using SYBR green in vitro.

SMILES strings stand for the structures. Values joined by “and” are separate entries in the source; they are usually repeats but may differ in a detail not shown here. Equal entries are not always repeated.

The source of these data is ChEMBL document CHEMBL3433997, “St. Jude Leishmania screening dataset” (2016).

Sequence of Solute carrier family 2, facilitated glucose transporter member 1 (Homo sapiens) (P11166 whole entry): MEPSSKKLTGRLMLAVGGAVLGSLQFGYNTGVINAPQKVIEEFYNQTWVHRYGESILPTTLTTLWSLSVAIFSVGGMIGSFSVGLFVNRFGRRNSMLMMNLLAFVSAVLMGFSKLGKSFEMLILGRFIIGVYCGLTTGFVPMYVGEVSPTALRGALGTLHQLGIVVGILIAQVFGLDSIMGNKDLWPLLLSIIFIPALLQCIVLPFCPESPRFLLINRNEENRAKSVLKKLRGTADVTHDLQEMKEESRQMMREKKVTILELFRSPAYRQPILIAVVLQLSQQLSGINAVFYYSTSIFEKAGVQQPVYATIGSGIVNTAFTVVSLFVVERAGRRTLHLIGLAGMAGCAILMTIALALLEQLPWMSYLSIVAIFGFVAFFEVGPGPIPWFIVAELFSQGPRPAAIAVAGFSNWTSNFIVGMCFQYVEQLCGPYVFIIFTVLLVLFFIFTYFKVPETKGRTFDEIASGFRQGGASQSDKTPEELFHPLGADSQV

By inhibition is commonly meant the drop in the measured response relative to a control, in per cent. `CN(C)CCOc1ccc(-c2cc(-c3ccc(Cl)c(O)c3)c(-c3ccnc(N)n3)o2)cc1`: the values for the inhibition in assay [1], in assay [2] and in assay [3] were 2.11%, 2.73% and 3.05%, respectively.

On to `CCCNCCc1ccc(NS(=O)(=O)c2cccc(-c3ccc(Cl)cc3)c2)cc1`, for which the values for the inhibition in assay [1], in assay [2] and in assay [3] were 1.93%, 0.61% and 1.01%, respectively.

For the compound `COc1ccc2c(=NN=Cc3cccc(C)n3)cc(-c3ccccc3)[nH]c2c1`, the inhibition in assay [1] turned out to be 4.3%; in assay [2], 2.19%; in assay [3], 4.08%.

Turning to `CS(=O)(=O)CCN(CCS(C)(=O)=O)Cc1ccc(-c2ccc3ncnc(Nc4ccc(OCc5cccc(F)c5)c(Cl)c4)c3c2)o1`, the inhibition in assay [1] came out at 2%; in assay [2], 2.02%; in assay [3], 2.35%.

As to `CN(C)c1ccc(C=Cc2nc(=O)c3ccccc3o2)cc1`, the inhibition in assay [1] amounted to 1.38%; in assay [2], 3.22%; in assay [3], 0.74%.

In the case of `Cc1cccc2nc(-c3cccc(-c4cccc(NC(=O)C(C)CN5CCN(C)CC5)c4)c3)[nH]c12` (stereo not drawn), the inhibition in assay [1] was found to be 1.94%; in assay [2], 1.44%; in assay [3], 5.8%.

For `CCc1ccc(S(=O)(=O)Nc2cccc(CCN3CCC(N4CCCCC4)CC3)c2)cc1`, the values for the inhibition in assay [1], in assay [2] and in assay [3] were 1.95%, 1.48% and -0.34%, respectively.

With `CCCCN1CCN(Cc2cccc(NC(=O)c3ccc(Cl)c(Cl)c3)c2)CC1`, the inhibition in assay [1] came out at 13.4%; in assay [2], 10.1%; in assay [3], 10.5%.

For `O=C(CN1CCCCC1)Nc1ccc(Nc2nccc(NCC(O)c3ccccc3)n2)cc1` (stereo not drawn), the inhibition came out at 11.7% in assay [1], 9.59% in assay [2] and 7.17% in assay [3].

As for `COc1ccc(Cn2c(Nc3cccc(C(F)(F)F)c3)nc3cc(C(=O)NCCN4CCCC4)ccc32)cc1Cl`, the inhibition was 0.36% in assay [1], -0.47% in assay [2] and 0.72% in assay [3].

As for `CC(=O)N(C)c1cccc(C(=O)Nc2ccc(-c3cccc(-c4nc5cccc(C)c5[nH]4)c3)cc2)c1`, the inhibition in assay [1] was 2.19%; in assay [2], 1.06%; in assay [3], -8.47%.

On to `Cc1cc(N[C@@H](CC(C)C)C(=O)NCc2cccs2)nc(NCCc2ccc(F)cc2)n1`, for which the inhibition in assay [1] is 0.98%; in assay [2], -0.43%; in assay [3], 0.13%.

Take `COc1ccc2ncc(F)c(CCN3CC[C@H](NCc4cc5c(s4)CCCN5)[C@H](O)C3)c2n1`: the values for the inhibition in assay [1], in assay [2] and in assay [3] were 9.63%, 15.1% and 2.43%, respectively.

With `COc1ccccc1C1CCN(C2CCC(NC(=O)/C=C/c3ccc(C(F)(F)F)cc3F)CC2)CC1` (stereo not drawn), the inhibition is 0.47% in assay [1], 1.54% in assay [2] and -0.44% in assay [3].

Consider `COc1c(C2CCN(CCCCNC(=O)c3cc(-c4ccc(Cl)cc4)sc3C)CC2)ccc2c1CCCC2`, for which the inhibition in assay [1] is 0.21%; in assay [2], 2.22%; in assay [3], -2.53%.

On to `c1cc(-c2ccc(CNC3CCOCC3)cc2)cc(-c2nc3ccccc3[nH]2)c1`, for which the inhibition was -0.19% in assay [1], 1.26% in assay [2] and -2.46% in assay [3].

In the case of `O=C(Nc1ccc(Cl)cc1)Nc1cccc(-c2ccc(-c3nc4cc(F)ccc4[nH]3)cc2)c1`, the figures for the inhibition in assay [1], in assay [2] and in assay [3] were 6.12%, 1.78% and 4.76%, respectively.

Regarding `CCc1cn2c3c(cc(C(=O)N[C@@H](Cc4ccccc4)[C@H](O)CNCc4cccc(C)c4)cc13)N(C)S(=O)(=O)CC2`, the inhibition in assay [1] was found to be 1.35%; in assay [2], 0.76%; in assay [3] it was 2.29%.

Take `COCCSc1nc2scc(C)c2c(=O)n1Cc1cccc(OC)c1`: the inhibition in assay [1] came out at 3.26%; in assay [2] it was 4.92%; in assay [3], 4.9%.

With `CC(C)NCc1ccc(-c2cccc(-c3nc4cc(F)ccc4[nH]3)c2)cc1`, the inhibition in assay [1] is -1.78%; in assay [2] it was 0.53%; in assay [3] it was -0.69%.

On to `COc1ccc2nccc([C@@H](O)CN3CCC(NCc4cc5ccc(Cl)cc5[nH]4)CC3)c2c1`, for which the inhibition came out at 9.64% in assay [1], 12.1% in assay [2] and 4.6% in assay [3].

For `CC(CCc1ccccc1)NCC(O)c1ccc2c3c(cccc13)S(=O)(=O)N2C` (stereo not drawn), the inhibition in assay [1] stood at 5.47%; in assay [2], 5.04%; in assay [3], 4.71%.

For `NC1=NC(c2ccccc2)(c2cccc(O)c2)C(=O)N1CCCc1ccccc1` (stereo not drawn), the inhibition in assay [1] was 10.4% and 2.82%; in assay [2], 10.4% and 1.45%; in assay [3], 6.85% and 0.63%.

Turning to `CC(C)CCN(Cc1cncn1Cc1cccc(C(F)(F)F)c1)C(=O)c1cncc(-c2ccccc2)c1`, the inhibition in assay [1] came to 3.6%; in assay [2] it was 4.72%; in assay [3] it was 1.28%.

Turning to `NS(=O)(=O)c1ccc(CNC(=O)c2cnc3c(O)cccc3c2Nc2cccc(NC(=O)c3ccc(Cl)c(Cl)c3)c2)cc1`, the inhibition came to 5.22% in assay [1], 5.59% in assay [2] and 5.34% in assay [3].

Take `COc1ccc(C(=O)N2CCC3(CC2)C(=O)N(CC(=O)NCC2CCCCC2)CN3c2ccccc2)cc1`: the inhibition in assay [1] came to 3.99%; in assay [2] it was 4.58%; in assay [3], 3.35%.

In the case of `COC(=O)c1ccc(CCCNCC(O)c2cccc(C(F)(F)F)c2)cc1` (stereo not drawn), the inhibition turned out to be 2.51% in assay [1], 3.05% in assay [2] and 6.4% in assay [3].

In the case of `CCn1cc(-c2nc(-c3cc(OC)cc(OC)c3)no2)c(=O)c2ccccc21`, the inhibition in assay [1] worked out at 12.3%; in assay [2], 6.39%; in assay [3], 2.79%.

For the compound `COc1ccc2nccc([C@@H](O)CN3CCC(NC(=O)C(c4cc5ccccc5s4)N4CC(C)OC(C)C4)CC3)c2c1` (stereo partly drawn), the inhibition was 4.19% in assay [1], 2.81% in assay [2] and 3.57% in assay [3].

For the compound `CC(C)NC(=N)NN=Cc1ccc(Cl)c(Cl)c1`, the inhibition in assay [1] was found to be 5.7%; in assay [2], 2.99%; in assay [3] it was 0.07%.

Turning to `O=C(/C=C/c1c[nH]c2ccccc12)NCCCCCN1CCC(c2c[nH]c3ccccc23)CC1`, the inhibition was determined as 3% in assay [1], 1.49% in assay [2] and 1% in assay [3].

For the compound `CN(C)c1nc2cc(-n3cnc4cc(-c5ccc(Cl)cc5)sc4c3=O)ccc2n1CCCN1CCCC1`, the inhibition in assay [1] came out at 12%; in assay [2], 13.9%; in assay [3] it was 6.91%.

Turning to `Cc1cc(NCc2ccccc2)nc(NCc2ccccc2)n1`, the results for the inhibition in assay [1], in assay [2] and in assay [3] were 11.8%, 5.78% and 4.43%, respectively.

As to `CCN1CCN(c2cc(C)c3cc(NC(=O)c4cccc(C(F)(F)F)c4)ccc3n2)CC1`, the figures for the inhibition in assay [1], in assay [2] and in assay [3] were 3.14%, 3.29% and 1.11%, respectively.

As to `COc1ccc(Nc2nccc(N3CCC(NS(=O)(=O)c4ccc(NC(C)=O)cc4)C3)n2)cc1` (stereo not drawn), the inhibition was 2.99% in assay [1], 2.85% in assay [2] and 3.38% in assay [3].

Turning to `O=C(NCC1CCN(CC2CCCCC2)C1)c1cc(-c2cccc(Cl)c2)cs1` (stereo not drawn), the inhibition in assay [1] came to 2.86%; in assay [2] it was 1.57%; in assay [3], 1.14%.
